# Hit rate of the full screen: of about 1,300 compounds, about 380 (29%) were called active. Inconclusive results (about 37%) are left out. The list shows a part of the results. A number with no mark means an inactive call. Calls come from the whole dose curve; as a rule, active = well fitted inhibition curve with a large enough effect; inconclusive = small, poorly fitted or top-dose-only effect; inactive = flat fitted curve, though single readings scatter.
# Target: Thyrotropin receptor (Homo sapiens) (UniProt P16473)
# Test: qHTS for antagonists of the Thyroid Stimulation Hormone Receptor: Hit Validation in Primary Screen; note: nearly all actives have a fitted effect of over 80% in size;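 for activity change, negative = inhibition: cells stimulated with TSH at EC80 of 4 nM during compound exposure; cAMP by competitive HTRF where cellular cAMP lowers the 665 nm FRET signal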
# Conditions: TSHR-expressing cells, cAMP antagonist mode; series mostly up to 58 µM; activity change, negative = inhibition: at the top concentration
# Outline: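 Competitive HTRF detected cAMP in lysates of TSHR cells, read 30 minutes after antibody and d2 addition at room temperature. Before lysis, cells had 2 hours at 37 deg C with compound plus EC80 TSH, 4nM final.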
# % is set by controls: 0 for no effect and ±100 for the full control effect; potency is the fitted concentration of half-maximal effect.
# Chain of Thyrotropin receptor (Homo sapiens) (P16473 whole entry, looked up): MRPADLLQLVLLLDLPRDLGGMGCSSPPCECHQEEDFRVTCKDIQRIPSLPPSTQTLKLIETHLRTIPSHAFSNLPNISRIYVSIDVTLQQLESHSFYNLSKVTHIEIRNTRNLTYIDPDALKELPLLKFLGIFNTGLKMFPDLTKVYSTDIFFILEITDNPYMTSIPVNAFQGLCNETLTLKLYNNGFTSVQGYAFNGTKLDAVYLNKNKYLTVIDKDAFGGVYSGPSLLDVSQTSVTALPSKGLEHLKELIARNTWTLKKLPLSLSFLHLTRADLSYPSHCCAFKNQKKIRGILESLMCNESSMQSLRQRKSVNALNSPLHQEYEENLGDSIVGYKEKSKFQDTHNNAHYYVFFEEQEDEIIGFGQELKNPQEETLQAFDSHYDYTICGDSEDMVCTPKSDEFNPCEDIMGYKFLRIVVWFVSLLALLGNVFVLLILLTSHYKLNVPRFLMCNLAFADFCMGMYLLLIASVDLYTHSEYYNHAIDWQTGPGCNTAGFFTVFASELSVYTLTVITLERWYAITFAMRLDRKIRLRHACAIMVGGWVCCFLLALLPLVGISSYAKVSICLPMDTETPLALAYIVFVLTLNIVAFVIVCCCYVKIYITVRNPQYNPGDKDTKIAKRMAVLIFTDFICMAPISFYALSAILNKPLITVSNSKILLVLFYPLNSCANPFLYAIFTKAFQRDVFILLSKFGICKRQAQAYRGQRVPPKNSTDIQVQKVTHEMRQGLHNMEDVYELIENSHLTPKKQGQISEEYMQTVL
Compound,"activity change, negative = inhibition",Potency
CCOP(=O)(Cc1ccc(C(C)(C)CC(C)=O)o1)OCC,2.1%,
CCOC(=O)c1c(S(=O)(=O)NCC(=O)Nc2cccc(C)c2C)c(C)n(C)c1C,-1.33%,
O=C(Nc1ccc(Cl)cc1)c1cc2c(cc1O)[nH]c1ccccc12,,3.01 µM (active)
COc1ccccc1CNS(=O)(=O)c1ccc(-n2cccn2)cc1,-5.7%,
Cc1ccc(C(=O)Nc2ccc(Br)c(C(F)(F)F)c2)cc1,,23.9 µM (active)
CC(Sc1nnc2c(n1)[nH]c1ccccc12)C(=O)N(C)C1CCCCC1 (stereo not given),,26.9 µM (active)
O=C1c2cccc3c(O)ccc(c23)C(=O)N1c1ccc(Cl)cc1,,30.1 µM (active)
O=C(/C=C/c1ccc(OCCCF)cc1)Nc1ccnc(-c2ccncc2)n1,-6.83%,
O=C(CCC(=O)Nc1ccccc1)N/N=C/c1ccncc1,-9.39%,
COc1cc(/C=C(\C#N)c2nc3ccccc3s2)cc([N+](=O)[O-])c1O,,7.57 µM (active)
Cc1cc(C#N)c(SCC(N)=O)nc1-c1ccc(F)cc1,-6.37%,
COc1ccc(OC)c2c1C(=O)C(Cl)=C(Cl)C2=O,,33.8 µM (active)
N#C/C(=N/Nc1ccc(OC(F)(F)F)cc1)C(N)=S,,6.01 µM (active)
Cc1ccc(-n2[nH]c(C)c(/C=N/Nc3ccc([N+](=O)[O-])cc3[N+](=O)[O-])c2=O)cc1C,,2.39 µM (active)
COc1cccc(NC(=O)Nc2nc(-c3ccc(OC)c(OC)c3)cs2)c1,,15.1 µM (active)
Cc1ccc(S(=O)(=O)c2c(C(=O)c3ccccc3)cnc3cc4c(cc23)OCCO4)cc1,-10.4%,
CC1CC(C)CN(CCCNC(=O)CN2C(=O)COc3ccc(S(=O)(=O)N4CCOCC4)cc32)C1 (stereo not given),-3.14%,
CC(C)NC(=O)COc1coc(CN2CCN(c3ccccc3F)CC2)cc1=O,-7.58%,
CSC1=NSC2=NC(=O)/C(=C\c3coc4ccccc4c3=O)C(=N)N12,,2.69 µM (active)
CN(CC(=O)Nc1ccccc1C(F)(F)F)Cc1c(O)ccc2ccccc12,-3.28%,
Cc1ccc(CNC(=O)CCNC(=O)N2CCn3c2nc2ccccc23)cc1,-3.49%,
O=C(/C=C/c1cccc(Cl)c1)c1ccc([N+](=O)[O-])o1,,26.9 µM (active)
CN(C)c1ccc(N/C=C/C(=O)C(F)(F)F)cc1,-13.3%,
Cc1ccccc1-n1nnnc1SC1CCOC1=O (stereo not given),0.576%,

Compound,"activity change, negative = inhibition",Potency
CC(C)OCCCn1c(=O)c2ccccc2n2c(CCC(=O)NC3CCN(Cc4ccccc4)CC3)nnc12,-5.01%,
CCOc1ccc(-c2csc(/C(C#N)=C\c3ccc(O)c([N+](=O)[O-])c3)n2)cc1,,6.01 µM (active)
COc1ccc(C(=O)NC2CCCc3c2cnn3-c2cccc(C)c2C)c(OC)n1 (stereo not given),,21.3 µM (active)
Cc1ccc(Cl)cc1NC(=O)c1cc2ccccc2cc1O,,3.79 µM (active)
O=C(Nc1cc(Sc2nc3ccccc3s2)cc([N+](=O)[O-])c1)c1ccccc1F,-6.57%,
CC(=O)c1ccc(S(=O)(=O)N2CCN(CCOc3ccc(Br)cc3)CC2)cc1,,30.1 µM (active)
O=C(NCCN1CCOCC1)c1c(Cl)cccc1Cl,-6.48%,
Cc1ccc(NC(=O)Nc2ccc3c(c2)OCO3)c(OC(F)F)c1,-10.4%,
CC(C)Nc1nc(SC(C)C(=O)Nc2ccccc2)nc(N(C)C)n1 (stereo not given),-11.7%,
CC(=O)c1cccc(NS(=O)(=O)c2cc(-c3cnc(C4CC4)o3)ccc2C)c1,,21.3 µM (active)
CN(C)C(=O)[C@H]1C[C@H]1[C@@H](O)[C@H](CO)NC(=O)[C@H](COCc1ccccc1)NC(=O)OC(C)(C)C,1.35%,
CCOC(=O)c1cccc(OCC(O)CNCCOc2ccccc2F)c1 (stereo not given),-1.9%,
CN(C)S(=O)(=O)c1ccc(C(=O)Nc2nc(-c3cccs3)cs2)cc1,,19 µM (active)
CC(=O)Nc1ccc(S(=O)(=O)Nc2c(NC3CCCCC3)c3ccccc3oc2=O)cc1,0.576%,
c1ccc2c(CSc3ncnc4nc[nH]c34)cccc2c1,,30.1 µM (active)
Cc1ccc(C2(c3ccc(C)cc3)CC2C(=O)Nc2ccc([N+](=O)[O-])cc2O)cc1 (stereo not given),,19 µM (active)
COc1ccc(-c2cc(C3CCN(c4cc(Cl)nc(N)n4)CC3)[nH]n2)cc1,,37.9 µM (active)
O=c1cc(C(F)(F)F)[nH]c2c(C(F)(F)F)cccc12,,2.39 µM (active)
Cc1cc2nc(SCCOC(=O)Nc3ccc(Cl)cc3)nc(C)c2cc1C,-6.17%,
COc1ccccc1C(=O)Nc1nnc(SCC(=O)NC2CCCC2)s1,-5.73%,
CCOC(=O)C1C(c2cc(OC)c(OC)c(OC)c2)NC(=S)NC1(O)C(F)(F)F (stereo not given),-3.72%,
COc1ccc(-c2ccc(SCc3ccccn3)nn2)cc1OC,0.461%,
CCc1ccccc1NC(=O)C1CCCN(S(=O)(=O)c2ccc3c(c2)CC(C)N3C(C)=O)C1 (stereo not given),-5.5%,
CCOC(=O)C1=C(C)Nc2ccccc2N=C1NC(=O)c1cc(C)on1,-4.52%,

Compound,"activity change, negative = inhibition",Potency
Cc1ccc(C(=O)Nc2cccc([N+](=O)[O-])c2)cc1S(=O)(=O)Nc1ccc(NC(=O)c2ccccc2)cc1,-4.06%,
O=C(Nc1ccc([N+](=O)[O-])cc1Cl)c1cc(Cl)ccc1O,,0.338 µM (active)
O=C(O)c1ccc(Cl)cc1Nc1nc2cc(Cl)ccc2o1,,26.9 µM (active)
COc1ccc(/C=C/C(=O)Nc2nc(C)cc(C)n2)cc1OC,-1.33%,
CC[C@@H](C(=O)[C@@H](C)[C@@H](O)[C@H](C)CCc1ccc(C)c(O)c1C(=O)O)[C@H]1O[C@](CC)([C@H]2CC[C@](O)(CC)[C@H](C)O2)C[C@@H]1C,,4.78 µM (active)
Cc1ccccc1-n1sc2cc(F)ccc2c1=O,,19 µM (active)
CCOc1ccccc1NC(=O)CSc1nc2ccccc2c(=O)n1CC1CCCO1 (stereo not given),-5.07%,
COc1cc(C(=S)N2CCCC2)ccc1OCc1ccc(C)cc1,-6.97%,
CCOc1ccc(CNC(=O)CCCn2nc(CC)n3c(cc4occc43)c2=O)cc1,-19%,
Cc1ccc(S(=O)(=O)N2CCOCC2)cc1N/N=C(\C#N)c1nc2ccccc2[nH]1,-10.7%,
CCC(C)Sc1ccc(-c2nc3ccc(C)cn3c2NCc2ccccc2)cc1OC (stereo not given),,21.3 µM (active)
CC(=O)N1c2ccc(S(=O)(=O)N3CCC(C(=O)NC(C)c4ccccc4)CC3)cc2CC1C (stereo not given),-5.24%,
NS(=O)(=O)c1ccc(CCNC(=O)c2cc3ccccc3s2)cc1,-13.8%,
COc1cc(NC(=O)C(C)C)ccc1NC(=O)c1ccco1,-9.42%,
C=CCN(c1ccccc1)S(=O)(=O)c1ccc2[nH]cc(C(=O)NCCOC)c(=O)c2c1,-10.1%,
Cc1ccc(F)cc1CNC(=O)c1cc(COc2ccc3ncccc3c2)on1,,21.3 µM (active)
CCC1Sc2ccc(S(=O)(=O)CCC(=O)Nc3ccccc3Cl)cc2NC1=O (stereo not given),-11.6%,
COc1cccc(N2CCN(c3ncnc4c3cnn4-c3ccc(C)cc3C)CC2)c1,,10.7 µM (active)
Cc1ccc(CS(=O)(=O)c2ncc(Cl)c(C(=O)Nc3nnc(C(C)C)s3)n2)cc1,,23.9 µM (active)
CCOc1ccccc1NC(=O)C1(S(=O)(=O)c2ccc(Cl)cc2)CC1,-5.39%,
O=C(O)c1cccc(NC2=C(Cl)C(=O)c3ccccc3C2=O)c1,,23.9 µM (active)
COc1ccc(C(C(=O)NC(C)(C)C)N(CCc2ccccc2)C(=O)CCC(=O)Nc2cc(C)on2)cc1 (stereo not given),-5.68%,
Cc1cc(/C=C2\Sc3ccccc3N2C)cc(C)[n+]1CC1CCCO1 (stereo not given),,30.1 µM (active)
O=C(NC1CCCCC1)c1cc(-c2ccccc2O)on1,-8.18%,

Compound,"activity change, negative = inhibition",Potency
CC(C)(C)C(=O)NC(=S)NNC(=O)c1ccc(-c2ccccc2)cc1,-18.8%,
CSc1nc(-c2ccc(Cl)cc2Cl)[nH]c(=O)c1C#N,,6.75 µM (active)
Cc1onc(-c2ccccc2)c1NC(=O)N(Cc1ccccc1)C(C)C,-7.43%,
CC1=NN(C(N)=S)C(=O)C1N=Nc1ccc(Cl)cc1Cl (stereo not given),,30.1 µM (active)
O=c1nc(/C=C/c2ccccc2C(F)(F)F)cc(C(F)(F)F)[nH]1,-8.07%,
Nc1ncc(Br)cc1S(=O)(=O)Nc1cc(C(F)(F)F)cc(C(F)(F)F)c1,,12 µM (active)
O=C(NCCS(=O)(=O)N1CCN(c2ccccc2)CC1)C1CC(=O)N(c2ccccc2)C1 (stereo not given),-3.46%,
CSc1ccccc1OCc1cc(C(=O)NC2CCc3ccccc32)no1 (stereo not given),-4.75%,
CCOc1ccc(N(CC(=O)NCc2ccc(F)cc2)C(=O)CCC(=O)Nc2nccs2)cc1,-3.75%,
CCCCNC(=O)c1sc(=S)n2c1[nH]c(=O)c1ccccc12,,4.78 µM (active)
CCN(c1cccc(C)c1)S(=O)(=O)c1cn(CC(=O)OC)c2ccc([N+](=O)[O-])cc12,-6.34%,
COc1cccc(CNC(=O)c2nnn(CC(=O)Nc3cc(Cl)ccc3C)c2N)c1,-6.45%,
CC[n+]1c(/C=C/c2ccc(N(C)C)cc2)ccc2ccccc21,,26.9 µM (active)
COC(=O)c1ccc(NC(=O)Nc2ccc(F)c(Cl)c2)cc1,,19 µM (active)
CCC(=O)OCCNc1cc(Sc2nccn2C)c2nonc2c1[N+](=O)[O-],,19 µM (active)
COc1ccc(NC(=O)CSc2nc3[nH]c(=O)[nH]c(=O)c3s2)cc1OC,2.97%,
CC(=O)Nc1ccc(-c2csc(NC(=O)Nc3ccccc3)n2)cc1,,37.9 µM (active)
Cc1cc(C)cc(C(=O)NC(CC(N)=O)c2ccc(NCCN3CCCC3)c([N+](=O)[O-])c2)c1 (stereo not given),-3.23%,
CC(=O)c1c(O)cc(O)c(C(C)=O)c1O,,30.1 µM (active)
O=C(O)c1ccc(NC2=C/C(=N/S(=O)(=O)c3ccccc3)c3ccccc3C2=O)cc1,,21.3 µM (active)
N#Cc1c(Cl)nsc1NC(=O)c1ccccc1,,7.57 µM (active)
CCCn1c(COc2ccccc2OC)nc2ccccc21,-5.21%,
Cc1cccc(NC(=O)C2CCN(S(=O)(=O)c3ccc4c(c3)NC(=O)CO4)CC2)c1,-1.24%,

# Reference: PubChem BioAssay AID602292 (National Center for Advancing Translational Sciences (NCATS), 2012)
